From PubChem
Hits are enriched below; roughly 17% of the tested compounds scored in any of these assays.
DT40 TDP1 CPT: qHTS for Inhibitors of human tyrosyl-DNA phosphodiesterase 1 (TDP1): qHTS in cells in presence of CPT. chicken DT40 Tdp1-/-;hTDP1 cells + 20 nM CPT, ATP luminescence, 48 h. Potency, µM (highest dose often 46.2 µM), actives largely listed as inhibitors. actives 12% (n = 420,000). AID 686979, 2013; note: nearly all actives have a fitted effect of over 55% in size
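Cell growth measured by CellTiter-Glo luminescence after a minimum 48 h, 37 C compound exposure with 20 nM CPT in Tdp1-knockout DT40 cells stably expressing hTDP1, seeded 400/well; qHTS titration format.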
TGFb inhibitor: qHTS for Inhibitors of TGF-b. HepG2 CAGA-GFP TGF-b/SMAD3 reporter, GFP fluorescence, 18 h; TGF-beta stimulated, 500 pg/mL final. Potency, µM (doses to about 46.1 µM), hits mostly inhibitors. actives 1.2% (n = 410,000). AID 588855, 2011; note: nearly all actives have a fitted effect of over 65% in size
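Smad-responsive CAGA-GFP expression was quantified in HEPG2 cells exposed to compounds and 500 pg/mL final TGF-beta for 18 h at 37 degrees C; unstimulated wells defined full inhibition.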
HT1080NT lethal: qHTS for induction of synthetic lethality in tumor cells producing 2HG: qHTS for the HT-1080-NT fibrosarcoma cell line. HT-1080-NT fibrosarcoma viability, CellTiter-Glo ATP luminescence, 48 h. Potency, µM (series often up to 46.1 µM), hits mostly cytotoxic. actives 1.6% (n = 360,000);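 note: NT is the 2HG producing partner of a matched IDH1 knockdown line; nearly all actives have a fitted effect of over 55% in size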
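Luminescent CellTiter-Glo readout after 48 hours of compound exposure at 37 degrees C defined viability of HT-1080-NT cells. Activity was normalized to DMSO wells and cell-free media wells; concentration-response curves were fitted and assigned curve classes.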
DT40 TDP1 no CPT: qHTS for Inhibitors of human tyrosyl-DNA phosphodiesterase 1 (TDP1): qHTS in cells in absence of CPT; Potency, µM (doses to about 46.2 µM), actives largely listed as inhibitors; AID 686978, 2013; DT40 Tdp1-/- hTDP1 cells, no CPT, ATP luminescence, 48 h; actives 15% (n = 420,000); note: nearly all actives have a fitted effect of over 55% in size
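Luminescent ATP content (CellTiter-Glo) served as the growth readout. Knockout chicken DT40 cells expressing human TDP1 were exposed to compounds without camptothecin for a minimum 48 hr at 37 °C.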
HepG2 tox: qHTS for Inhibitors of TGF-b: Cytotox Counterscreen | HepG2 CAGA-GFP viability, ATP luminescence, 18 h | Potency, µM (highest dose often 46.1 µM), most hits filed as cytotoxic | actives 0.76% (n = 410,000) | AID 588856, 2011
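HepG2 CAGA-GFP cells (1000/well, DMEM with 1% FBS) received compound, then TGF-beta at 500 pg/mL final, and were incubated 18 hours at 37 degrees C. Viability was read by CellTiter-Glo luminescence. Media-only wells were set as complete cell-killing and DMSO as no toxicity.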
HT1080 IDH1KD tx: qHTS for induction of synthetic lethality in tumor cells producing 2HG: qHTS for the HT-1080-IDH1KD cell line; HT-1080 IDH1 knockdown viability, ATP luminescence, 48 h; Potency, µM (doses to about 46.1 µM), usual class: cytotoxic; actives 2% (n = 360,000); AID 686971, 2013
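Using the IDH1-knockdown HT-1080 line run in the same batch and compound series as the NT line, viability after 48 h at 37 °C was determined by CellTiter-Glo luminescence and expressed as % activity.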
Large screens that a line does not name were inactive. Calls come from the whole dose curve; as a rule, active = well fitted curve in the direction sought with a large enough effect; inconclusive = small, poorly fitted or top-dose-only effect, or another doubt; inactive = no such curve, though single readings can be large; an effect the other way counts as inactive or inconclusive.

CN(NC(=O)c1ccc(Cl)cc1)c1nc(-c2ccccc2)nnc1C(F)(F)F	DT40 TDP1 CPT 20.6µM, TGFb inhibitor inconclusive, DT40 TDP1 no CPT 14.6µM
COc1ccc(NC(=O)C(c2ccc(C)cc2)N(C)C(=O)c2cnccn2)cc1 (configuration not stated)	HT1080NT lethal inconclusive
COc1cc(/C=C(\C#N)C(=O)NCC2CCCO2)ccc1OCCC(C)C (configuration not stated)	DT40 TDP1 CPT 20.6µM, DT40 TDP1 no CPT 16.4µM
NS(=O)(=O)c1ccc(CCNC(=O)COC(=O)Cc2c(F)cccc2Cl)cc1	none
COc1ccc(-n2c(CNC(=O)c3ccccc3C(F)(F)F)nnc2SC)cc1	none (no result: TGFb inhibitor, HT1080NT lethal, HepG2 tox, HT1080 IDH1KD tx)
O=C(NCCC1=CCCCC1)c1[nH]c(C(F)(F)F)nc1-c1ccccc1	DT40 TDP1 CPT 16µM, TGFb inhibitor inconclusive, HT1080NT lethal inconclusive, DT40 TDP1 no CPT inconclusive, HT1080 IDH1KD tx inconclusive
CCOc1ccc(CCNC(=O)c2cc3sc(CC)cc3n2C)cc1OCC	DT40 TDP1 CPT 14.6µM, TGFb inhibitor inconclusive, DT40 TDP1 no CPT 11.6µM (no result: HT1080NT lethal, HT1080 IDH1KD tx)
COc1cc(SC)ccc1C(=O)Nc1ccccn1	none
Cc1noc(C)c1-c1ccc(C(=O)NCc2cccnc2)c2occc12	DT40 TDP1 CPT 13µM, DT40 TDP1 no CPT 18µM
COc1ccccc1NC(=O)Nc1nc(CC(=O)N2CCN(c3ccccc3F)CC2)cs1	DT40 TDP1 CPT inconclusive, DT40 TDP1 no CPT 18µM, HT1080 IDH1KD tx inconclusive
CN(C)C(CNc1ncnc2sccc12)c1ccccc1 (configuration not stated)	DT40 TDP1 no CPT inconclusive
O=C(CSc1ccc(Cl)cc1)NCc1ccncc1	none
N#Cc1nc(-c2ccc(OCc3ccc(Cl)cc3)cc2)oc1N1CCCC1	DT40 TDP1 no CPT inconclusive (no result: HT1080NT lethal, HT1080 IDH1KD tx)
O=C(NCc1ccco1)C1CC(c2ccc(Cl)c(Cl)c2)=NO1 (configuration not stated)	DT40 TDP1 CPT 13µM, HT1080NT lethal inconclusive, DT40 TDP1 no CPT 8.2µM
CC(C)(c1ccc(O)c([N+](=O)[O-])c1)c1ccc(O)c([N+](=O)[O-])c1	none
CCC1CN(CCNC(=O)c2ccc(N3CCOCC3)cc2)Cc2cc(OC)ccc2O1 (configuration not stated)	none (no result: TGFb inhibitor, HT1080NT lethal, HepG2 tox, HT1080 IDH1KD tx)
Cc1ccccc1CSc1cn(CC(=O)N2CCCCCC2)c2ccccc12	DT40 TDP1 CPT inconclusive, DT40 TDP1 no CPT 23.1µM (no result: HT1080NT lethal, HT1080 IDH1KD tx)
Cc1n[nH]c(C)c1S(=O)(=O)N1CCCC(C(=O)NC2CCCCC2)C1 (configuration not stated)	none
COc1cc(CN2CCN(Cc3ccc(C(F)(F)F)cc3)CC2)cc(OC)c1OC	DT40 TDP1 CPT 23µM, TGFb inhibitor inconclusive, DT40 TDP1 no CPT 21µM
O=C(CN1CCC(n2nnc3cc(C(F)(F)F)ccc32)CC1)Nc1ccc2c(c1)OCCO2	DT40 TDP1 CPT inconclusive, DT40 TDP1 no CPT inconclusive, HT1080 IDH1KD tx inconclusive
CC(C)CC(=O)NN(C)c1nc(-c2ccccc2)nnc1C(F)(F)F	DT40 TDP1 no CPT inconclusive
CC(NC(=O)CN1CCN(S(=O)(=O)c2ccc(Br)cc2)CC1)c1ccccc1 (configuration not stated)	none
O=C(c1cn(-c2ccccc2)nc1-c1cccs1)N1CCN(c2ccccc2)CC1	DT40 TDP1 CPT 7.3µM, HT1080NT lethal inconclusive, DT40 TDP1 no CPT 7.3µM, HT1080 IDH1KD tx 7.1µM
CCOc1ccc(N(C)S(=O)(=O)c2ccc3c(c2)C(C)(C)C(=O)N3C)cc1	DT40 TDP1 CPT inconclusive, DT40 TDP1 no CPT inconclusive (no result: HT1080NT lethal, HT1080 IDH1KD tx)
Cc1noc(C)c1-c1ccc(C(=O)Nc2cccc(C(F)(F)F)c2)c2occc12	DT40 TDP1 CPT 16µM, HT1080NT lethal inconclusive, DT40 TDP1 no CPT 21µM, HT1080 IDH1KD tx inconclusive
O=C(NC(=S)Nc1ccccc1Br)c1ccc2c(c1)OCO2	none
CN(C)S(=O)(=O)c1cccc(NC(=S)NC23CC4CC(CC(C4)C2)C3)c1	DT40 TDP1 CPT inconclusive, TGFb inhibitor inconclusive, HT1080NT lethal inconclusive, DT40 TDP1 no CPT inconclusive
CCCNC(=O)C1(CC2CC(c3ccccc3)=NO2)CCN(C(=O)CCCCCBr)CC1 (configuration not stated)	none
Cc1ccc(CNc2ccc3cc(S(=O)(=O)N4CCCCC4)ccc3n2)cc1	DT40 TDP1 CPT 10µM, DT40 TDP1 no CPT 10µM (no result: HT1080NT lethal, HT1080 IDH1KD tx)
CC(=O)c1ccc(NC(=O)CN2CCCCCC2)cc1	none
CN(C)CCN(C(=O)c1ccc2c(c1)OCCO2)c1nc2ccc(Cl)cc2s1	DT40 TDP1 CPT inconclusive, DT40 TDP1 no CPT inconclusive, HT1080 IDH1KD tx inconclusive
OC(c1ccccc1)c1nc(-c2ccccc2)cs1 (configuration not stated)	none
CCOC(=O)[C@]12CCCC=C1N(Cc1ccc(Cl)cc1Cl)C(=O)[C@H](CC(=O)N1CCC(c3ccccc3)CC1)C2	DT40 TDP1 CPT 16µM, DT40 TDP1 no CPT 18µM, HT1080 IDH1KD tx inconclusive (no result: TGFb inhibitor, HepG2 tox)
O=C(N/N=C/c1ccco1)c1cccc(N2CCCC2=O)c1	none
COc1ccc2sc(N(CCCN(C)C)C(=O)c3ccc(S(=O)(=O)N4CCc5ccccc5C4)cc3)nc2c1	DT40 TDP1 CPT 4.1µM, TGFb inhibitor 16µM, HT1080NT lethal inconclusive, DT40 TDP1 no CPT 4.6µM, HT1080 IDH1KD tx inconclusive
COc1ccc(OC)c(S(=O)(=O)N2C(C)CCCC2C)c1 (configuration not stated)	DT40 TDP1 CPT inconclusive, DT40 TDP1 no CPT inconclusive
COc1ccc(/C=C/C(=O)Nc2ccc(-c3nnc4n3CCCCC4)cc2)c(OC)c1	DT40 TDP1 CPT 9.2µM, DT40 TDP1 no CPT 2.31µM
Cc1sc2ncnc(NCc3ccccc3)c2c1C	DT40 TDP1 CPT 13µM, DT40 TDP1 no CPT 14.6µM
Fc1ccc(N/N=C2/CC(c3ccccc3)Oc3ccccc32)c(F)c1 (configuration not stated)	none
C[C@H](CO)N1C[C@H](C)[C@@H](CN(C)Cc2ccc3c(c2)OCO3)Oc2c(NC(=O)C3CCCCC3)cccc2C1=O	DT40 TDP1 CPT 21µM, TGFb inhibitor inconclusive, DT40 TDP1 no CPT 23µM
COc1ccc(-c2coc3cc(O[C@@H]4O[C@H](CO)[C@@H](O)[C@H](O)[C@H]4O)ccc3c2=O)cc1	none
CCSC1=NC(C)(C)C=C(/C=C/c2ccc(Cl)cc2Cl)N1	DT40 TDP1 CPT inconclusive, TGFb inhibitor inconclusive, HT1080NT lethal 16.4µM, DT40 TDP1 no CPT 16.4µM, HT1080 IDH1KD tx inconclusive
CN(C)CCN(C(=O)c1ccco1)c1nc2cc3c(cc2s1)OCCO3	DT40 TDP1 CPT 4.61µM, DT40 TDP1 no CPT 3.66µM
O=S(=O)(c1ccc(Oc2ncnc3scc(-c4ccccc4)c23)cc1)N1CCOCC1	DT40 TDP1 CPT 23µM, DT40 TDP1 no CPT 18µM
